Assay results: PubChem BioAssay (Tox21)
Where “and” joins values, the source holds several entries; their conditions need not be identical. Equal entries are not always repeated. Records with an inconclusive call do not appear. Entries that show only a call come without a potency. More than one record can exist for a structure, and the calls need not agree. Calls of active or inactive are those of the source. Unless noted, calls follow the shape of the dose curve; as a rule, active = well fitted curve in the direction sought with a large enough effect in the repeat runs; inconclusive = weak or mixed curves; inactive = no such curve, though single readings can be large; an effect the other way counts as inactive or inconclusive.

Test system: not listed separately
Experiment: qHTS assay to identify small molecule antagonists of the retinoid-related orphan receptor gamma (ROR-gamma) signaling pathway - cell viability counter screen (AID 1159520); also: nearly all actives have a fitted effect of over 50% in size; also: potency is read from the fitted curve at half-maximal effect
Settings: Tet-on RORgamma CHO cells viability, ATP luminescence, 16 h; series mostly up to 92.4 µM
Outline: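 Tet-on ROR gamma CHO cells were given compounds for 2 hr, then doxycycline hyclate at 1 uM final, and incubated 16 hr at 37 C. Viability was measured as ATP content by CellTiter-Glo luminescence.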
In the case of `O=Nc1ccc(Nc2ccccc2)cc1`, the Potency is reported as 19.4 µM (active) and 15.4 µM (active).
With `CCCCCC(=O)O[C@]1(C(C)=O)CC[C@H]2[C@@H]3CCC4=CC(=O)CC[C@]4(C)[C@H]3CC[C@@]21C` the Potency was 60.7 µM (active).
In the case of `CCCCCCCCCCCC[N+](C)(C)C`, the Potency is reported as “inactive”.
For `Cc1cc(C2(c3cc(C)c(O)cc3C)OS(=O)(=O)c3ccccc32)c(C)cc1O`, the Potency was “inactive”.
With `Nc1cc(S(=O)(=O)O)cc2cc(S(=O)(=O)O)cc(O)c12` the Potency was “inactive”.
With `Nc1ccc2cc3ccccc3cc2c1` the Potency was “inactive”.
In the case of `c1ccc2cc3c(ccc4ccccc43)cc2c1`, the Potency is reported as “inactive”.
With `CCn1c2ccccc2c2cc(N)ccc21` the Potency was “inactive”.

Biological target: Nuclear receptor ROR-gamma (Homo sapiens) (UniProt P51449)
Experiment: qHTS assay to identify small molecule antagonists of the retinoid-related orphan receptor gamma (ROR-gamma) signaling pathway (AID 1159521; also: nearly all actives have a fitted effect of over 50% in size; also: potency is read from the fitted curve at half-maximal effect;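 as to activity change, negative = inhibition: CHO cells with doxycycline inducible ROR-gamma driving an RORE luciferase reporter; top concentration of the series differs between compounds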)
Settings: Tet-on RORgamma CHO cells, RORE-luciferase, 16 h; series mostly up to 92.4 µM
Outline: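 Test compounds were applied to Tet-on RORγ CHO cells 2 h ahead of doxycycline hyclate (1 uM final). Luciferase reporter activity was quantified by luminescence after 16 h at 37 C and 5% CO2.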
For `CCc1cc(C(C)(C)C)c(O)c(C(C)(C)C)c1`, the Potency was “inactive”.
With `COC(=O)[C@H]1[C@H]2C[C@@H]3c4[nH]c5cc(OC)ccc5c4CCN3C[C@H]2C[C@@H](OC(=O)c2cc(OC)c(OC)c(OC)c2)[C@@H]1OC` the Potency was 30.6 µM (active) and 28.1 µM (active).
With `NCCCCCC(=O)O` the Potency was “inactive”.
For `CCCCCCCCCCCCCCCCCl`, the activity change, negative = inhibition was 19.2% [at 19 µM] (inactive).
In the case of `CC(C)(C)NCC(O)COc1ccccc1OCC1CCCO1` (centres undefined), the Potency is reported as “inactive”.
With `CC(N)=O` the Potency was “inactive”.
In the case of `O=Nc1ccc(Nc2ccccc2)cc1`, the Potency is reported as 7.74 µM (active) and 10.9 µM (active).
For `O=c1n(CC2CO2)c(=O)n(CC2CO2)c(=O)n1CC1CO1` (centres undefined), the Potency was “inactive”.
In the case of `CCC(=O)/C=C/C1C(C)=CCCC1(C)C` (centres undefined), the Potency is reported as “inactive”.
For `NC(N)=Nc1nc(CSCC/C(N)=N/S(N)(=O)=O)cs1`, the Potency was “inactive”.
For `CC(=O)CC(C)=O`, the Potency was “inactive”.
With `CCCCCC(=O)O[C@]1(C(C)=O)CC[C@H]2[C@@H]3CCC4=CC(=O)CC[C@]4(C)[C@H]3CC[C@@]21C` the Potency was 27.1 µM (active) and 23.7 µM (active).
With `CC(=O)OCC1=C(C(=O)O)N2C(=O)[C@@H](NC(=O)Cc3cccs3)[C@H]2SC1` the Potency was “inactive”.
For `OCC(CO)N[C@H]1C[C@](O)(CO)[C@@H](O)[C@H](O)[C@H]1O`, the Potency was “inactive”.
With `CC1COC(=O)O1` (centres undefined) the Potency was “inactive”.
In the case of `Cc1occc(=O)c1OC(=O)C(C)C`, the Potency is reported as “inactive”.
For `C=C(C)C1CC=C(C)C(OC(C)=O)C1` (centres undefined), the Potency was “inactive”.
In the case of `Cc1scc2c1N(C(=O)CN1CCN(C)CC1)c1ccccc1NC2=O`, the Potency is reported as “inactive”.
For `CCC[C@H](N[C@@H](C)C(=O)N1[C@H](C(=O)O)C[C@@H]2CCCC[C@@H]21)C(=O)OCC`, the Potency was “inactive”.
In the case of `CCCCCCCCCCCC[N+](C)(C)C`, the Potency is reported as 24.3 µM (active) and 21.7 µM (active).
In the case of `Cc1cc(C2(c3cc(C)c(O)cc3C)OS(=O)(=O)c3ccccc32)c(C)cc1O`, the Potency is reported as “inactive”.
With `CC[C@@H](N)CO` the Potency was “inactive”.
For `Nc1cc(S(=O)(=O)O)cc2cc(S(=O)(=O)O)cc(O)c12`, the Potency was “inactive and 30.6 µM (active)”.
In the case of `Nc1ccc2cc3ccccc3cc2c1`, the Potency is reported as “inactive”.
With `CNC1(C)C2CCC(C2)C1(C)C` (centres undefined) the Potency was “inactive”.
With `CC(=O)O[C@]1(C(C)=O)CC[C@H]2[C@@H]3C[C@H](C)C4=CC(=O)CC[C@]4(C)[C@H]3CC[C@@]21C` the Potency was 26.6 µM (active).
For `c1ccc2n[nH]nc2c1`, the Potency was “inactive”.
In the case of `CCc1ccc(C(c2ccc(CC)cc2)C(Cl)Cl)cc1`, the Potency is reported as “inactive”.
In the case of `c1ccc2cc3c(ccc4ccccc43)cc2c1`, the Potency is reported as “inactive”.
For `CCn1c2ccccc2c2cc(N)ccc21`, the Potency was 19.1 µM (active).
With `CCN(CC)C(=O)Nc1ccc(OCC(O)CNC(C)(C)C)c(C(C)=O)c1` (centres undefined) the Potency was “inactive”.
For `COc1cc(C(=S)N2CCOCC2)ccc1O`, the Potency was “inactive”.
In the case of `NNCCc1ccccc1`, the Potency is reported as “inactive”.
In the case of `CC(C)(C)NC(=O)[C@@H]1CN(Cc2cccnc2)CCN1C[C@@H](O)C[C@@H](Cc1ccccc1)C(=O)N[C@H]1c2ccccc2C[C@H]1O`, the Potency is reported as “inactive”.
For `CC(C)CCOCc1ccccc1`, the Potency was “inactive”.

Test system: not listed separately
Experiment: qHTS assay to identify small molecule agonists of the AP-1 signaling pathway - cell viability counter screen (AID 1159525; calls by dose curve; also: nearly all actives have a fitted effect of over 55% in size)
Settings: ME-180 (cervical carcinoma) AP-1-bla cells viability, ATP luminescence, 5 h; series mostly up to 76.8 µM
Outline: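 Same-well cytotoxicity counter screen of the Tox21 10K library in ME-180 cells. The readout is ATP-dependent luminescence after 5 h compound treatment. Data are normalised to DMSO and tetra n-octyl ammonium bromide controls.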
In the case of `CCc1cc(C(C)(C)C)c(O)c(C(C)(C)C)c1`, the Potency is reported as “inactive”.
For `COC(=O)[C@H]1[C@H]2C[C@@H]3c4[nH]c5cc(OC)ccc5c4CCN3C[C@H]2C[C@@H](OC(=O)c2cc(OC)c(OC)c(OC)c2)[C@@H]1OC`, the Potency was “inactive”.
With `NCCCCCC(=O)O` the Potency was “inactive”.
In the case of `CCCCCCCCCCCCCCCCCl`, the viability change, negative = cytotoxic is reported as -12.8% [at 15.8 µM] (inactive).
For `CC(C)(C)NCC(O)COc1ccccc1OCC1CCCO1` (centres undefined), the Potency was “inactive”.
With `CC(N)=O` the Potency was “inactive”.
For `O=Nc1ccc(Nc2ccccc2)cc1`, the Potency was “inactive”.
In the case of `O=c1n(CC2CO2)c(=O)n(CC2CO2)c(=O)n1CC1CO1` (centres undefined), the Potency is reported as “inactive”.
In the case of `CCC(=O)/C=C/C1C(C)=CCCC1(C)C` (centres undefined), the Potency is reported as “inactive”.
With `NC(N)=Nc1nc(CSCC/C(N)=N/S(N)(=O)=O)cs1` the Potency was “inactive”.
For `CC(=O)CC(C)=O`, the Potency was “inactive”.
In the case of `CCCCCC(=O)O[C@]1(C(C)=O)CC[C@H]2[C@@H]3CCC4=CC(=O)CC[C@]4(C)[C@H]3CC[C@@]21C`, the Potency is reported as “inactive”.
With `CC(=O)OCC1=C(C(=O)O)N2C(=O)[C@@H](NC(=O)Cc3cccs3)[C@H]2SC1` the Potency was “inactive”.
In the case of `OCC(CO)N[C@H]1C[C@](O)(CO)[C@@H](O)[C@H](O)[C@H]1O`, the Potency is reported as “inactive”.
In the case of `CC1COC(=O)O1` (centres undefined), the Potency is reported as “inactive”.
With `Cc1occc(=O)c1OC(=O)C(C)C` the Potency was “inactive”.
In the case of `C=C(C)C1CC=C(C)C(OC(C)=O)C1` (centres undefined), the Potency is reported as “inactive”.
For `Cc1scc2c1N(C(=O)CN1CCN(C)CC1)c1ccccc1NC2=O`, the Potency was “inactive”.
For `CCC[C@H](N[C@@H](C)C(=O)N1[C@H](C(=O)O)C[C@@H]2CCCC[C@@H]21)C(=O)OCC`, the Potency was “inactive”.
In the case of `CCCCCCCCCCCC[N+](C)(C)C`, the Potency is reported as “inactive”.
For `Cc1cc(C2(c3cc(C)c(O)cc3C)OS(=O)(=O)c3ccccc32)c(C)cc1O`, the Potency was “inactive”.
In the case of `CC[C@@H](N)CO`, the Potency is reported as “inactive”.
For `Nc1cc(S(=O)(=O)O)cc2cc(S(=O)(=O)O)cc(O)c12`, the Potency was “inactive”.
With `Nc1ccc2cc3ccccc3cc2c1` the Potency was “inactive”.
With `CNC1(C)C2CCC(C2)C1(C)C` (centres undefined) the Potency was “inactive”.
In the case of `CC(=O)O[C@]1(C(C)=O)CC[C@H]2[C@@H]3C[C@H](C)C4=CC(=O)CC[C@]4(C)[C@H]3CC[C@@]21C`, the Potency is reported as “inactive”.
With `c1ccc2n[nH]nc2c1` the Potency was “inactive”.
With `CCc1ccc(C(c2ccc(CC)cc2)C(Cl)Cl)cc1` the Potency was “inactive”.
For `c1ccc2cc3c(ccc4ccccc43)cc2c1`, the Potency was “inactive”.
In the case of `CCn1c2ccccc2c2cc(N)ccc21`, the Potency is reported as “inactive”.
With `CCN(CC)C(=O)Nc1ccc(OCC(O)CNC(C)(C)C)c(C(C)=O)c1` (centres undefined) the Potency was “inactive”.
In the case of `Cc1cc(C(C)(C)C)c(O)c(C(C)(C)C)c1`, the Potency is reported as “inactive”.
In the case of `COc1cc(C(=S)N2CCOCC2)ccc1O`, the Potency is reported as “inactive”.
In the case of `NNCCc1ccccc1`, the Potency is reported as “inactive”.
For `CC(C)(C)NC(=O)[C@@H]1CN(Cc2cccnc2)CCN1C[C@@H](O)C[C@@H](Cc1ccccc1)C(=O)N[C@H]1c2ccccc2C[C@H]1O`, the Potency was “inactive”.
In the case of `CC(C)CCOCc1ccccc1`, the Potency is reported as “inactive”.
